What all share (experiment): NCI-60 one-dose screen, 48 h (100 = growth as untreated, 0 = no growth, -100 = all killed)
Common to all, as to details: 10 µM unless noted

Test [1] concerns RPMI-8226 leukemia.
Test [2] concerns OVCAR-8 ovarian.
Test [3] concerns OVCAR-5 ovarian.
In test [4] the test system is OVCAR-4 ovarian.
Test [5] deals with SK-OV-3 ovarian.
Test [6] deals with IGROV1 ovarian.
Test [7] has as its system OVCAR-3 ovarian.
Test [8] deals with HS 578T breast.
Test [9] relates to NCI/ADR-RES ovarian.
Test [10] deals with T-47D breast.
Test [11] deals with BT-549 breast.
Test [12] concerns MDA-MB-435 melanoma.
Test [13] deals with SW-620 colon.
In test [14] the test system is MCF7 breast.
Test [15] deals with HCT-116 colon.
Test [16] concerns HCC-2998 colon.
Test [17] deals with KM12 colon.

Compounds without any hit were thinned out: in the full panel of roughly 83,000, 20% have a hit.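 Note: values are percent growth. 100 is the growth of untreated cells, values between 100 and 0 indicate rising inhibition; between -100 and 0 indicates cell death.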 A number with no mark means an inactive call. Calls of active or inactive are those of the source. The calls were made as follows: active = growth percent below 10; inactive = the rest.

`c1coc([C@@H]2C[C@@H]3Cc4ccc5ccccc5c4N2O3)c1`: the growth is 97.3% in test [1]; 99.4% in test [2]; 90.8% in test [3]; 92.4% in test [4]; 103% in test [5]; 113% in test [6]. Further, the growth is 114% in test [7]; 110% in [8]; 99.8% in [9]; 104% in test [10]; 105% in test [11]; 103% in test [12]. For the same molecule, the growth in test [13] is 103%; in test [14], 84.6%; in test [15] it was 99.2%; in test [16], 107%; in test [17], 107%.

Consider `Clc1ccc2nc(Cl)c3ccccc3c2c1`, for which the growth is 70.9% in test [1]; 50.8% in [2]; 78% in test [3]; -42.6% (active) in [4]; 0.43% (active) in [5]; 48.6% in test [6]. In addition, the growth was 35.3% in test [7]; 56.8% in [8]; 74.8% in test [9]; -13.9% (active) in test [10]; 89.6% in [11]; 50.3% in [12]. The growth in test [13] is 78.3%; in [14] it was 89.7%; in test [15] it was 19.4%; in test [16], 89.3%; in test [17] it was 55.7%.

For `CC/C(=C\c1ccc(N(C)C)cc1)c1nc2ccccc2c(=O)[nH]1`, the growth was 79.4% in test [1]; 106% in [2]; 92.9% in [3]; 95.8% in test [4]; 109% in [5]; 66.4% in test [6]. Further, the growth in [7] is 116%; in test [8] it was 328%; in test [9] it was 98.3%; in test [10], 79.2%; in test [11], 60.3%; in test [12], 108%. The growth in test [13] was 120%; in test [14] it was 98.2%; in test [15], 108%; in test [16], 93%; in test [17] it was 119%.

Take `C=C(C[C@](O)(C(=O)/C=C/c1ccc(Cl)cc1)C(=O)OC)c1ccccc1`: the growth in test [1] was -20.3% (active); in [2], 50.2%; in test [3], 105%; in [4], 84.4%; in test [5], 95.7%; in test [6], 81.2%. Moreover, the growth in test [7] was 61.7%; in test [8] it was 104%; in [9], 59.2%; in [10] it was 36.2%; in test [11] it was 79.5%; in test [12], 66.5%. Besides, the growth is 30.3% in [13]; 5.85% (active) in test [14]; 34.9% in test [15]; 41.9% in test [16]; 15.3% in test [17].

In the case of `COc1cc2c(cc1OCCCOc1ccc(-c3cc4ccccc4c4ccccc34)cc1)N=C[C@@H]1CCCN1C2=O`, the growth is 0.228% (active) in test [1]; -6.49% (active) in test [2]; -69.5% (active) in test [3]; -77.1% (active) in test [4]; -19.3% (active) in [5]; -72.3% (active) in [6]. In addition, the growth in [7] was -48.4% (active); in test [8], -15.3% (active); in test [9], -46.1% (active); in test [10], -66.4% (active); in [11], -50.8% (active); in test [12] it was -30.8% (active). Further, the growth in [13] was -43.8% (active); in test [14], -75.1% (active); in test [15], -23.1% (active); in [16] it was 2.28% (active); in test [17], -20.4% (active).

Regarding `Clc1cccc(Cc2cn3cc(-c4ccccc4)nc3s2)c1`, the growth in test [1] was 41.3%; in test [2], 53.4%; in test [3], 34.1%; in [4], 46.8%; in [5] it was 93.8%; in [6], 64.8%. Also, the growth in test [7] is 73.6%; in [8], 76.8%; in test [9] it was 60.2%; in test [10] it was 11.5%; in [11], 77.5%; in [12], 33.1%. The growth in test [13] is 30.2%; in test [14] it was 21.1%; in test [15], 42.6%; in [16] it was 17.7%; in test [17], 12.1%.

Take `O=C1CN(CO)C(=O)CN1CO`: the growth in test [1] was 103%; in test [2], 99.7%; in test [3], 94.6%; in [4], 111%; in test [5], 111%; in [6], 105%. For the same molecule, the growth in test [7] was 113%; in test [8], 101%; in [9] it was 103%; in test [10], 107%; in test [11], 113%; in test [12], 103%. For the same molecule, the growth in test [13] is 95.9%; in test [14] it was 101%; in [15], 103%; in [16] it was 104%; in test [17] it was 105%.

On to `COc1ccc(-c2cn(-c3ccccc3)c(-c3ccccc3)n2)cc1OC`, for which the growth in test [1] is 25.8%; in test [2], 75.3%; in [3], 119%; in [4], 67.3%; in test [5], 209%; in test [6], 83.7%. Moreover, the growth in [7] is 37.2%; in [8], 103%; in test [9] it was 86.2%; in [10], 131%; in [11], 15%; in [12] it was 35.7%. The growth in test [13] is 5.69% (active); in [14], 19.1%; in test [15] it was 20.3%; in [16], 58.8%; in test [17] it was -3.88% (active).

In the case of `OCCOc1c(Cl)cc(Cl)cc1Cl`, the growth in [1] is 119%; in test [2], 104%; in test [3], 92.6%; in test [4], 98.1%; in [5] it was 106%; in test [6], 115%. Besides, the growth in test [7] is 118%; in [8] it was 98.4%; in test [9] it was 102%; in test [10], 109%; in [11], 109%; in test [12], 103%. The growth in [13] was 98.7%; in test [14], 89%; in test [15] it was 109%; in test [16], 110%; in test [17] it was 115%.

Values taken from PubChem BioAssay (NCI).
